# Compound activity deposited in PubChem by Broad Institute.
# esBAF inh – Bmi1 luciferase reporter increase in mESCs, primary screen, esBAF inhibitor project, mouse ES cells, Bmi1 luciferase knock-in, single point; 24 h; 100% = twice the neutral-well signal; reporter increase, % at 12.5 µM; 2% of 350,000 active; AID 602393, 2012; in the data active = activation above about 40%; inconclusive = no clear call, values can overlap the other calls;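 note: a rise in the Bmi1 reporter signal indicates esBAF inhibition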
# MITF act – activators of MITF-driven TRPM1 promoter reporter, primary screen, cell-based, SK-MEL-5, luciferase, single point; SK-MEL-5 TRPM1-promoter luciferase, 24 h; % of positive control, neutral wells = 0; activation, % at 12.5 µM; 0.75% of 300,000 active;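 active = mean activation of at least 80% with every replicate also reaching 80%; inconclusive = mean reaches 80% but some replicate falls short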
# N-glyco inh – increase of ERlucT glycosylation luciferase signal, primary screen, N-linked glycosylation inhibitor project, D54 ERlucT cells, luminescence, set 2. D54 ERlucT glycosylation luciferase reporter, 24 h; percent of 100 nM tunicamycin response. reporter increase, % at 12.5 µM. 0.23% of 360,000 active. AID 588692, 2011;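 active = mean luciferase reporter signal, scaled so untreated is 0 and the glycosylation-blocking control 100, at or above a set limit in every replicate; inconclusive = mean reaches the limit but not every replicate does; inactive = mean below the limit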;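 note: luciferase carries N-glycosylation sites so blocking glycosylation raises the light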
# Wnt bcat act – Wnt/beta-catenin pathway activators, primary screen, cell-based, plate reader, single point; AID 743398, 2014; activation, % at 9.35 µM; 1.2% of 300,000 active; Wnt/beta-catenin reporter cell assay, activator; in the data active = activation above about 30%, passing the limit was not always enough; inconclusive = no clear call, values can overlap the other calls
# PvdQ inh – P. aeruginosa PvdQ acylase inhibitors, primary screen, biochemical, fluorescence, plate reader and imaging, single point; PvdQ acylase [Pseudomonas aeruginosa LESB58]; purified PvdQ acylase; inhibition, % at 10 µM; 0.063% of 340,000 active; AID 488965, 2010; in the data active = inhibition above about 30%, passing the limit was not always enough; inconclusive = no clear call, values can overlap the other calls
# Vif imaging – HIV Vif self-association inhibitors, primary screen, imaging, HEK293T, single point. 0.35% of 340,000 active. HEK293T cells, Vif self-association by quenched fluorescence, 24 h. inhibition, % at 7.49 µM. AID 602346, 2012; in the data active = inhibition above about 50%, passing the limit was not always enough; inconclusive = no clear call, values can overlap the other calls; inactive = below about 31%
# Hits are given with their value; . = inactive; ? = inconclusive; / = no result given. This is a sample that favours compounds with a hit; in the whole collection about 2.9% have one here.
SMILES,esBAF inh,MITF act,N-glyco inh,Wnt bcat act,PvdQ inh,Vif imaging
CCOc1cccc(-c2cnc3cccnn23)c1,61,/,.,.,/,.
COc1cccc(CNC(=O)C(Cc2ccccc2)n2cccc2)c1 (stereo not drawn),/,.,.,44,.,.
Cc1c(C(=O)Nc2cc(F)cc(F)c2)cnn1-c1ccccc1,?,121,.,57,.,.
CN(Cc1ccsc1)C(=O)CCc1nnc(CCCc2ccccc2)o1,?,.,.,33,.,.
FC(F)(F)c1nnc(-c2ccccc2)nc1Oc1ccc(Cl)cc1Cl,.,/,.,/,.,50.6
C[C@@H](NC(=O)C[C@@H]1C=C[C@H](NC(=O)Cc2ccccn2)[C@@H](CO)O1)c1ccccc1,.,/,/,/,/,/
Cc1noc(C)c1NC(=O)Nc1ccc2c(c1)CC(=O)N([C@H](C)CO)C[C@H](C)[C@@H](CN(C)S(=O)(=O)c1cn(C)cn1)O2,.,/,/,/,/,/
COc1cccc(C(=O)Nc2ccc(NC(=O)c3ccco3)nc2)c1,59,93,.,/,.,/
O=C(COC(=O)c1ccc([N+](=O)[O-])o1)NC1CCCCC1,.,.,.,.,.,.
C[C@@H]1CCCCO[C@H](CN(C)C(=O)Nc2ccc(F)cc2)[C@@H](C)CN([C@@H](C)CO)C(=O)c2cc(N(C)C)ccc2O1,.,/,/,/,/,/
COc1ccc(Nc2nc(CC(C)=O)ns2)cc1,57,.,.,/,.,.
COC(=O)c1ccc(C(=O)N=c2sccn2C)cc1,60,83,.,.,.,.
NC(=S)N/N=C/c1ccc(-c2ccccc2)o1,/,.,.,.,.,.
Cc1cc(Cl)ccc1OCC(=O)OCC(=O)Nc1ccc(Cl)cn1,.,/,.,.,/,.
O=C(Nc1ccon1)c1sc2cc(Cl)ccc2c1Cl,47,.,.,.,.,.
C[C@@H]1CN([C@@H](C)CO)C(=O)c2cc(C#CC3CC3)cnc2O[C@@H]1CN(C)S(C)(=O)=O,.,/,/,/,/,/
COc1ccc(-c2nc(C3CCCCC3)no2)cc1OC,60,106,.,.,.,.
O=[N+]([O-])c1ccc(Sc2cccc3cccnc23)c([N+](=O)[O-])c1,.,.,.,.,.,.
O=c1[nH]c(=O)n([C@H]2C[C@H](O)[C@@H](CO)O2)cc1Br,.,.,48.5,46.5,.,.
Cc1cc(C)c(O)c(-c2cc(C(=O)Nc3cccnc3)[nH]n2)c1,/,.,.,.,.,.
O=C(CCS(=O)(=O)Cc1ccccc1)Nc1ncc([N+](=O)[O-])s1,42.0,.,.,.,.,.
Clc1ccc(SCc2cn3ccsc3n2)cc1,/,.,.,52.4,.,.
Cc1ncoc1C(=O)Nc1ncc([N+](=O)[O-])s1,/,.,.,37.2,.,.
CCCc1cc(C(=O)NC2CCCCC2)no1,43,.,.,33,.,.
COc1ccc(-c2nc3c(C)cc(Br)cn3c2Cc2cccc(F)c2)cc1OC,.,/,.,.,/,/
SMILES,esBAF inh,MITF act,N-glyco inh,Wnt bcat act,PvdQ inh,Vif imaging
CCC(CC)c1nnc(NC(=O)c2ccc3c(c2)OCO3)s1,58,.,.,.,.,.
COc1ccc(NC(=O)NCCN2C(=O)C3C4C=CC(C4)C3C2=O)cc1 (stereo not drawn),58,.,.,.,.,.
C=CCSc1n[nH]c(-c2ccccc2)n1,53.5,.,.,/,.,.
C=CCNc1nc(NCCCN2CCCC2=O)c2sc(-c3ccccc3)cc2n1,.,/,.,.,/,.
Cc1ccc(C(=O)CCC2CCCC2=O)cc1 (stereo not drawn),57.1,.,.,/,.,.
CC(C)c1ccc(N(C(=O)c2csnn2)C(C(=O)NC(C)(C)C)c2ccncc2)cc1 (stereo not drawn),58,.,.,/,.,.
CN(C)CC(=O)N1[C@@H](C#N)[C@H](c2ccc(C#CC3CCCCC3)cc2)[C@@H]1CO,.,/,/,/,/,/
COc1ccc(Cl)cc1Nc1nc(N)c2ccccc2n1,.,/,.,.,.,.
O=C(NC1CCCCC1)c1ccc(-c2ccccc2[N+](=O)[O-])o1,89,.,.,.,.,.
COc1ccccc1S(=O)(=O)N[C@H]1CC[C@H](CCNC(=O)C2CCC2)O[C@@H]1CO,.,/,/,/,/,/
C[C@@H]1CN([C@H](C)CO)C(=O)Cc2cc(NC(=O)CCC(F)(F)F)ccc2O[C@@H]1CN(C)S(C)(=O)=O,.,/,/,/,/,/
COc1ccc2c(c1)oc1c(SCc3nc4ccccc4[nH]3)nc(C)nc12,68.2,.,.,.,.,.
CCOc1ccc(C(=O)Nc2ccc(Cl)cn2)cc1Cl,132,103,.,?,.,.
COc1ccc(NC(=O)N(C)C[C@H]2Oc3c(NS(=O)(=O)c4ccccc4)cccc3C(=O)N([C@@H](C)CO)C[C@H]2C)cc1,.,/,/,/,/,/
C[C@H]1CN([C@@H](C)CO)C(=O)c2cccc(NC(=O)c3ccc(-c4nccs4)cc3)c2O[C@H]1CN(C)S(=O)(=O)c1cccs1,.,/,/,/,/,/
O=C(COc1ccc([N+](=O)[O-])cc1)Nc1ccc(S(=O)(=O)N2CCOCC2)cc1,.,.,.,.,.,55
O=C(NCCc1c[nH]c2ccccc12)c1ccc(Cl)cc1,.,/,.,.,.,.
S=C(c1ccc(-c2ccc(Cl)cc2Cl)o1)N1CCCCC1,53.3,.,.,.,.,.
COc1ccc(-c2nc(SCC(=O)Nc3cc(C)on3)n[nH]2)cc1,.,.,.,/,.,/
Cc1cc(C)c(C(=O)CN2C(=O)NC3(CCCCC3)C2=O)cc1C,/,.,.,.,.,.
CO[C@@H]1CN(C)C(=O)c2ccc(NS(=O)(=O)c3ccc(Cl)cc3)cc2OC[C@H](C)N(C(=O)NC(C)C)C[C@@H]1C,.,/,/,/,/,/
O=C(N/N=C/c1ccc(OC(=O)c2ccccc2Cl)cc1)c1ccccn1,/,96.5,.,/,.,.
CC(=O)N(C)C[C@@H]1Oc2cc(C#Cc3cccc(F)c3)ccc2S(=O)(=O)N([C@H](C)CO)C[C@H]1C,.,/,/,/,/,/
COc1cccc(NC(=O)c2cccc(OC)c2OC)c1,.,/,.,.,.,.
COC(=O)C1C(=O)c2c([nH]c(C(=O)OC3CCCCCC3)c2C)CC1C (stereo not drawn),.,87,.,.,.,.
COc1cc(C(=O)Nc2ccc3c(c2)Cc2ccccc2-3)cc(OC)c1OC,/,.,.,.,.,?
